Results on three compounds are retold here after PubChem BioAssay (EPA / NIEHS).

Inconclusive results are not listed. Calls of active or inactive are those of the source. Rule for the calls, unless noted: active = hit-call score of the fitted dose curve at least 0.9, where 1 is the maximum; inactive = score below 0.9.

Assay [1] in a line: CCTE_Shafer_MEA_dev_per_network_spike_spike_percent: CCTE's Neural Network Formation Assay for Percent of Spikes in a Network Spike, Shafer Lab (AID 2284054). The essentials:
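Rat primary cortical neurons were grown on 48-well MEA plates (16 electrodes/well), exposed from plating day 0 through day 12, with treatment renewed on DIV 5 and 9. Percent of spikes within 0.05 s network-spike peaks was measured, summarised as AUC across days 5, 7, 9, 12.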

The nature of assay [2]: CCTE_Shafer_MEA_dev_LDH: CCTE's Lactate Dehydrogenase Assay for Cytotoxicity in the Neural Network Formation Assay, Shafer Lab (AID 2284068; active = hit-call score of the fitted dose curve at least 0.9, where 1 is the maximum;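 note: exposure for twelve days from plating with re-dosing on DIV 5 and 9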). The essentials: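 Developing rat cortical networks on MEA plates are exposed to compound for 12 days from plating. LDH activity is measured spectrophotometrically, with DMSO as baseline.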
Assay [3] can be described thus: CCTE_Shafer_MEA_dev_AB: CCTE's Alamar Blue Assay for Cytotoxicity in the Neural Network Formation Assay, Shafer Lab (AID 2284083; active = hit-call score of the fitted dose curve at least 0.9, where 1 is the maximum;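 note: resazurin reduction fluorescence as viability of cultured neurons; twelve days of exposure from plating with re-dosing on DIV 5 and 9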). The essentials:
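Cytotoxicity companion to the developmental MEA: primary rat cortical neurons, 12-day exposure starting day 0, compound refreshed DIV 5 and 9; resazurin fluorescence, fitted against DMSO vehicle.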

Assay [4] can be described thus: CCTE_Shafer_MEA_dev_mutual_information_norm: CCTE's Neural Network Formation Assay for Mutual Information Normalization, Shafer Lab (AID 2284091). The procedure, abridged:
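Primary rat cortical neurons on PEI-coated 48-well MEA plates, 1.5 x 10^5 cells/well, exposed from day 0 through day 12 with re-dosing at DIV 5 and 9. Mutual information between electrodes recorded days 5, 7, 9, 12; trapezoidal AUC, loss-of-signal fit versus DMSO.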

Assay [5] can be described thus: CCTE_Shafer_MEA_dev_correlation_coefficient_mean: CCTE's Neural Network Formation Assay for Mean Correlation Coefficient, Shafer Lab (AID 2284093). The procedure, abridged: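 Extracellular firing from rat cortical networks on 48-well MEAs, DMSO-referenced, negative fitting direction. Compound present from plating to DIV12; mean pairwise correlation per well integrated over DIV5–12 recordings by trapezoidal AUC.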

The nature of assay [6]: TAMU_PeakParms_SingleDonor1434_Chronotropy: Texas A&M University (TAMU) 1.5-hr Human Induced Pluripotent Stem Cell (iPSC)-derived Cardiomyocytes Calcium (Ca+2) Flux Assay for Cardiotoxicity: Chronotropy (changes in peak frequency) (AID 2284217). The note with it: actives raise or lower the signal. The procedure, abridged:
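Using fluorescent Ca2+ flux, average beats per second are measured in human iPSC-derived cardiomyocytes treated 90 min (0.5% DMSO vehicle, 0.2–100 uM). Non-beating data points are removed; activity is modeled in both directions relative to DMSO controls.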

Assay [7] is described as follows: TAMU_PeakParms_SingleDonor1434_QT: Texas A&M University (TAMU) 1.5-hr Human Induced Pluripotent Stem Cell (iPSC)-derived Cardiomyocytes Calcium (Ca+2) Flux Assay for Cardiotoxicity: QT (decay-rise ratio) (AID 2284235; active = hit-call score of the fitted dose curve at least 0.9, where 1 is the maximum). The essentials: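 iPSC-derived cardiomyocytes (single donor 1434) dosed at 0.2, 1, 10, 100 uM final in 0.5% DMSO, 90 min at 37C. Ca2+ flux fluorescence decay/rise ratio; EC05 (5% increase versus DMSO) as POD, excluding beat-arrest and severe-notch data.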

A short description of assay [8]: CCTE_Deisenroth_5AR_NBTE_donor: CCTE's 5alpha-reductase NanoBRET Target Engagement Assay […], Deisenroth Lab (AID 2284319). As to conditions: actives raise or lower the signal. The procedure, abridged: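 In this secondary endpoint, donor luminescence from SRD5A2-NanoLuc in transfected HEK293T flags artifacts. Test chemical (10 nM - 29.9 uM) is present five hours, tracer the last two; mock-tracer wells run plate-matched; data fitted bidirectionally against DMSO.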

A short description of assay [9]: CCTE_Deisenroth_5AR_NBTE_acceptor: CCTE's 5alpha-reductase NanoBRET Target Engagement Assay - Autofluorescence Screen, Deisenroth Lab (AID 2284321).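 Note: compound fluorescence in the acceptor channel under 460 nm excitation flags autofluorescence artifacts.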 The note with it: actives raise or lower the signal. The essentials: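 Autofluorescence counter-screen: chemicals at an assumed nominal 100 uM in DMSO were scanned in three independent runs with 460 nm excitation. Gain or loss of acceptor signal was fitted bidirectionally against DMSO.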
For orientation: BRET reads energy transfer from a luciferase to a nearby fluorophore.

The next assay concerns SRD5A2 (gene 6716). As to the kind of experiment: CCTE_Deisenroth_5AR_NBTE_ratio: CCTE's 5alpha-reductase NanoBRET Target Engagement Assay - Ratio, Deisenroth Lab (AID 2284322). The note with it: actives raise or lower the signal. The procedure, abridged: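 HEK293T transiently expressing SRD5A2-NanoLuc; cells exposed to chemical (8-point, 10 nM - 29.9 uM) for 5 h total, testosterone tracer added for final 2 h. NanoBRET acceptor/donor ratio (650/460 nm), bidirectional fit vs DMSO.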

The target in assay [10] is rat CYP1A2, Cyp1a2 (gene 24297) (UniProt P04799). As to the kind of experiment: NVS_ADME_rCYP1A2: NovaScreen (NVS) CYP450-related Enzyme Activity (ADME) Assay for rat CYP1A2 (AID 2283115; active = hit-call score of the fitted dose curve at least 0.9, where 1 is the maximum). The procedure, abridged:
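Cell-free recombinant rat enzyme with fluorogenic substrate, read by fluorescence intensity 1 hour after dosing. Loss of signal versus acetonitrile negative control; primary screen at 10 uM in duplicate, actives followed in concentration series.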

Sequence of rat CYP1A2, Cyp1a2 (gene 24297) (P04799 whole entry, looked up): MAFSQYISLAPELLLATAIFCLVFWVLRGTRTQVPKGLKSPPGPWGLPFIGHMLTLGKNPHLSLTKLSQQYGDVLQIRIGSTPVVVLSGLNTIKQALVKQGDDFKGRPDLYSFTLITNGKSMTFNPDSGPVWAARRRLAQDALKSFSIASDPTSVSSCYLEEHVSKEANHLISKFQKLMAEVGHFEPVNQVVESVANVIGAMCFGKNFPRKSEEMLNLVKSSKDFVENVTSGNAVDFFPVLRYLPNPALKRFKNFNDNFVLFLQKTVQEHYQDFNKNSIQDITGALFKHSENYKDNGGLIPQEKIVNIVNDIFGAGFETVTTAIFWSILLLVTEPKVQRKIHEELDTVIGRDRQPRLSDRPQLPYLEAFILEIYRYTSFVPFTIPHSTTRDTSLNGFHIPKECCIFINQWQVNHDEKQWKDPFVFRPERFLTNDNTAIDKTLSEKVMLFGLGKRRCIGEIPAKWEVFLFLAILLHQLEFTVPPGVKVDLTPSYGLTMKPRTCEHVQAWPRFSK

For the compound `CC1CCCC1.[C-]#[O+].[C-]#[O+].[C-]#[O+].[Mn]`, the compound was called inactive in assay [1], in assay [2], in assay [3], in assay [4] and in assay [5]. The values for the AC50 in assay [6] and in [7] were 50 µM (active) and 9.92 µM (active), respectively.

As for `CC(C)c1ccc(O)cc1`, the compound was called inactive (in assay [8]; in assay [9]; in the assay on SRD5A2 (gene 6716)).

Take `c1ccc2c(c1)c1cccc3ccc4cccc2c4c31`: in [10], the compound was classed as inactive.
